Common to all, as to assay: DAPPL (digital affinity profiling via proximity ligation, sequencing); 10 mM Tris-HCl pH 7.5, 50 mM NaCl, 1 mM DTT, 4% glycerol, room temperature, 30 min; GST-TFs on glutathione beads, 16-mer random dsDNA library, 0.1% formaldehyde crosslink after washing; high values mean tight binding
Test [1] concerns the target T1, FEV (Homo sapiens, UniProt Q99581 1-238).
T1 sequence: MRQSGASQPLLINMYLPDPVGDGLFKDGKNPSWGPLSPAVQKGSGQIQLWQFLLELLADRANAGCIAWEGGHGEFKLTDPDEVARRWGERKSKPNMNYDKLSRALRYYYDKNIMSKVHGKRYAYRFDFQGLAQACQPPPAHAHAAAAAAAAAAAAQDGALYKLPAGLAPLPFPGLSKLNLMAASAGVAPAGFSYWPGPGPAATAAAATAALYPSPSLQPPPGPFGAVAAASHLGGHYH
Conditions: protein: recombinant; tags: N-terminal GST; dsDNA, one strand shown. The method, boiled down:
(§1)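 Binding signal is given per hexamer as its read frequency for a factor divided by its frequency in the tag-only sample. GST-fused human transcription factors were expressed in yeast, captured on glutathione beads, barcoded with DNA and pooled with that sample, then incubated with 200 nmole of a 16-mer random double-stranded DNA library in Tris/NaCl/DTT/glycerol buffer for 30 min at room temperature. The pools were then washed, crosslinked, proximity-ligated, amplified by PCR and sequenced on an Illumina NextSeq500.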

The target in test [2] is ETV5 (Homo sapiens, UniProt P41161 1-510). Conditions: protein: recombinant; tags: N-terminal GST; dsDNA, one strand shown. In a few lines: as §1
Chain of ETV5 (P41161 whole entry): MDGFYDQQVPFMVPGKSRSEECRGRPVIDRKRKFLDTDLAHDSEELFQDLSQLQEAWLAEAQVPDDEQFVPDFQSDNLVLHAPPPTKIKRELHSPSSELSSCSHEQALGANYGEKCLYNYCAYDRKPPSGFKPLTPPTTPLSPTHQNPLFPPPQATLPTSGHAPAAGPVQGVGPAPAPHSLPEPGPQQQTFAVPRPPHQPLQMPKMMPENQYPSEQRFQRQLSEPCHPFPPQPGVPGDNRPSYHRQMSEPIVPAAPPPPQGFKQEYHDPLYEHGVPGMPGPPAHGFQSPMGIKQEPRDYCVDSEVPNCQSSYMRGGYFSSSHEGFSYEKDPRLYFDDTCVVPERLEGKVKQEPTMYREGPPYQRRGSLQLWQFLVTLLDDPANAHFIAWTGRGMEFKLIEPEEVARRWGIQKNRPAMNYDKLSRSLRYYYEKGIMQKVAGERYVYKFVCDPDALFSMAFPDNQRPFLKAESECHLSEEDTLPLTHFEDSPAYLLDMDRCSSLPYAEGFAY
Test [3] deals with HSF1 (Homo sapiens, UniProt Q00613 1-529). Conditions: protein: recombinant; tags: N-terminal GST; chain copies: 3; dsDNA, one strand shown. In a few lines: as §1
Chain of HSF1 (Q00613 whole entry): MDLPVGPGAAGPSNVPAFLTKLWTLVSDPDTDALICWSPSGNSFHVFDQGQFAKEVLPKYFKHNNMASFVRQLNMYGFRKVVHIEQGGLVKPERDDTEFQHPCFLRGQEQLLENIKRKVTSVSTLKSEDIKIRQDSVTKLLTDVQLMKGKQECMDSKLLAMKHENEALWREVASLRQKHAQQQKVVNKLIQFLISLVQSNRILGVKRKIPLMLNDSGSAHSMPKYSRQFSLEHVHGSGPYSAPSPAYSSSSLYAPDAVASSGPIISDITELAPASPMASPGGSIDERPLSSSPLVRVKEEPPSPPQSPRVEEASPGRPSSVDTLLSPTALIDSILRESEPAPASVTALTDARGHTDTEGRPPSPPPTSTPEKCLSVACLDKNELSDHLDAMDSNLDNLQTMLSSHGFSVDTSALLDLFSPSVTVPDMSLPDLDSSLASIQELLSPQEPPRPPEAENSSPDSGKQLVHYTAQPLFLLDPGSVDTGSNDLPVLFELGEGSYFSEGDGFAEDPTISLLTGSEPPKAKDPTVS
For test [4], the target named is T2, SPIC (Homo sapiens, UniProt Q8N5J4 1-248).
T2 sequence: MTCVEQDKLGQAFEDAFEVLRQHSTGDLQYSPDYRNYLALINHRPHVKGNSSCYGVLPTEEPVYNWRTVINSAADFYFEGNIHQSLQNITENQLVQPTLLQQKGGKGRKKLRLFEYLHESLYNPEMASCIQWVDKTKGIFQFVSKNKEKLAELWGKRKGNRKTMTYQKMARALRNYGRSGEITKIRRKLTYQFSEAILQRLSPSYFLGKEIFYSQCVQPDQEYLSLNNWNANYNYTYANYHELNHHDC
The settings on record: protein: recombinant; tags: N-terminal GST; dsDNA, one strand shown. The method, boiled down: as §1

Test [5] concerns the target ELF4 (Homo sapiens, UniProt Q99607 1-663). Conditions: protein: recombinant; tags: N-terminal GST; dsDNA, one strand shown. In a few lines: as §1
In test [6] the target is T3, ELK4 (Homo sapiens, UniProt P28324-2 1-405).
T3 sequence: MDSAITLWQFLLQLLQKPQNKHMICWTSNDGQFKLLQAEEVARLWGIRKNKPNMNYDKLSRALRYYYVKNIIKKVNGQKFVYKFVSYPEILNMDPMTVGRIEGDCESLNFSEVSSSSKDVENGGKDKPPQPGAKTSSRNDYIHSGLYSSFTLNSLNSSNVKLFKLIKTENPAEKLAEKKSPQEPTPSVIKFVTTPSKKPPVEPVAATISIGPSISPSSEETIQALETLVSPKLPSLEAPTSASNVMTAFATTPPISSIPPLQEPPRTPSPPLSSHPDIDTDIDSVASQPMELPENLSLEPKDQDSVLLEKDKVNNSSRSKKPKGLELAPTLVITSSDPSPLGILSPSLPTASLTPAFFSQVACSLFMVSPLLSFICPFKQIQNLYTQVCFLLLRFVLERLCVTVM
The settings on record: protein: recombinant; tags: N-terminal GST; dsDNA, one strand shown. In a few lines: as §1

The target of test [7] is T4, ETV2 (Homo sapiens, UniProt O00321 1-342).
T4 sequence: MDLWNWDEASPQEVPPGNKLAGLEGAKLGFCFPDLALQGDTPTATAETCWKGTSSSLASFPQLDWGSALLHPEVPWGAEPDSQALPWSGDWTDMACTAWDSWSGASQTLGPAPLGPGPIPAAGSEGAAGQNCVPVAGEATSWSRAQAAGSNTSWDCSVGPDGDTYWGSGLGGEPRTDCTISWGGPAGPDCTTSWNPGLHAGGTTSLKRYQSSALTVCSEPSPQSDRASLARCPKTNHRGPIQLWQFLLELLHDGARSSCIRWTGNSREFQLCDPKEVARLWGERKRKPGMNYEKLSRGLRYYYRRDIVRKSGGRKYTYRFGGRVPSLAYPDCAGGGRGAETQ
The settings on record: protein: recombinant; tags: N-terminal GST; dsDNA, one strand shown. In a few lines:
as §1

Test [8] has as its target T5, ELF3 (Homo sapiens, UniProt P78545 1-371).
T5 sequence: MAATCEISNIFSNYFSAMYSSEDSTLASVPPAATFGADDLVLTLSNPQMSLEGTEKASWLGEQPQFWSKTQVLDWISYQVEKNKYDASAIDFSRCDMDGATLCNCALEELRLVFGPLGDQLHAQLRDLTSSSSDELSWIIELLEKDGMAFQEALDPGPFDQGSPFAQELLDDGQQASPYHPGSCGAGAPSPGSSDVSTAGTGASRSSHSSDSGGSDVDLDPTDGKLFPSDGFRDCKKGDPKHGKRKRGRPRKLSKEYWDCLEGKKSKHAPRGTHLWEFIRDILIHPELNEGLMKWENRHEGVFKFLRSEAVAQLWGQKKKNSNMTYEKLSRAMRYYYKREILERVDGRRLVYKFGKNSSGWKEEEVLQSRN
Conditions: protein: recombinant; tags: N-terminal GST; dsDNA, one strand shown. The method, boiled down:
as §1

Test [9] addresses CRX (Homo sapiens, UniProt O43186 1-299). Conditions: protein: recombinant; tags: N-terminal GST; dsDNA, one strand shown. In a few lines: as §1
Test [10] addresses ETV1 (Homo sapiens, UniProt P50549 1-477). The settings on record: protein: recombinant; tags: N-terminal GST; dsDNA, one strand shown. In a few lines: as §1
In test [11] the target is T6, ERF (Homo sapiens, UniProt P50548 1-548).
T6 sequence: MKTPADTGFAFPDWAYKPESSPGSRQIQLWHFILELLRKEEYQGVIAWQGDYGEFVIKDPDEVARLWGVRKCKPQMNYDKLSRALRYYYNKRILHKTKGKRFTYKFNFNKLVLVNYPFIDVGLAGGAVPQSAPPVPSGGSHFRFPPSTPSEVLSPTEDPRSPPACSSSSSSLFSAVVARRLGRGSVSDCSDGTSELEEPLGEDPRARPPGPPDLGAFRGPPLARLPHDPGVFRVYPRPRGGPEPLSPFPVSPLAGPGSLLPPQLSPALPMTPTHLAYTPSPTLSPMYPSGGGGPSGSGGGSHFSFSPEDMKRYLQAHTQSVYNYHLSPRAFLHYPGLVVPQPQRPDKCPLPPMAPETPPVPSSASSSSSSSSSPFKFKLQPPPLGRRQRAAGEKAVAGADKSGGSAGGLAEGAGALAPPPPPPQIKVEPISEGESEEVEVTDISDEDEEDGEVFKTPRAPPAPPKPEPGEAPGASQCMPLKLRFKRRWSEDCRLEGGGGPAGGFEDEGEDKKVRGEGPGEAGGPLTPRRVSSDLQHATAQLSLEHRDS
The settings on record: protein: recombinant; tags: N-terminal GST; dsDNA, one strand shown. In a few lines:
as §1

Test [12] has as its target T7, ETV3L (Homo sapiens, UniProt Q6ZN32 1-361).
T7 sequence: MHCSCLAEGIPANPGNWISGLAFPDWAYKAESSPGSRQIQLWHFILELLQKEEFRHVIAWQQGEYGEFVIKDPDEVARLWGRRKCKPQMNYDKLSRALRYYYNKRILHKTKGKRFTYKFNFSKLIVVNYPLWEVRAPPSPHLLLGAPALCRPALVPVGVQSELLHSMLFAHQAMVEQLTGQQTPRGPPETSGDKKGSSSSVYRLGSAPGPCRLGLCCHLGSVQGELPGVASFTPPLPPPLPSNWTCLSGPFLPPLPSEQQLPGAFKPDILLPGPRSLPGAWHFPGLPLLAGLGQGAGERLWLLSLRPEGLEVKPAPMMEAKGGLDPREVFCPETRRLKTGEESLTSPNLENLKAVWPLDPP
The settings on record: protein: recombinant; tags: N-terminal GST; dsDNA, one strand shown. The method, boiled down: as §1

The target in test [13] is T8, ETS2 (Homo sapiens, UniProt P15036 1-469).
T8 sequence: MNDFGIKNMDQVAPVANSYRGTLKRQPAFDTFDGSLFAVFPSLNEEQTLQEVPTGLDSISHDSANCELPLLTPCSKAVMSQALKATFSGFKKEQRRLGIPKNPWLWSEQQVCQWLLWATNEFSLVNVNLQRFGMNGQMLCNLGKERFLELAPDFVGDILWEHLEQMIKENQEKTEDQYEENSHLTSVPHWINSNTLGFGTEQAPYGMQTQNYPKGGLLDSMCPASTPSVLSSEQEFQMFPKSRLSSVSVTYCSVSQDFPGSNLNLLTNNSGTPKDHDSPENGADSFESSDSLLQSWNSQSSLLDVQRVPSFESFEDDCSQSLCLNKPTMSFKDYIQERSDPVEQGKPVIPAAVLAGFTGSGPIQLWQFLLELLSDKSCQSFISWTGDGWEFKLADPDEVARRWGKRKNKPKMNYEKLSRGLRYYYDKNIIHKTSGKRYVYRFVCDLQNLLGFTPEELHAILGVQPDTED
Conditions: protein: recombinant; tags: N-terminal GST; dsDNA, one strand shown. The method, boiled down:
as §1

Test [14] addresses T9, SPDEF (Homo sapiens, UniProt O95238 1-335).
T9 sequence: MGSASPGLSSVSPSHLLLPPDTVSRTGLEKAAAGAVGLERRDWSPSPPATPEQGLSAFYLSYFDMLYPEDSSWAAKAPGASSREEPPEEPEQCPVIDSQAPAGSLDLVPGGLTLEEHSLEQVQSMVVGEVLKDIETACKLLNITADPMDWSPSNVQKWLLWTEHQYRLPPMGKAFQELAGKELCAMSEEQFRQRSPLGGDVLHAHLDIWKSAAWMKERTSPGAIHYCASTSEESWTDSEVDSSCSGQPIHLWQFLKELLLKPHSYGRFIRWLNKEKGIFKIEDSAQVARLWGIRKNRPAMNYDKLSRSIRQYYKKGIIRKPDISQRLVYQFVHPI
The settings on record: protein: recombinant; tags: N-terminal GST; dsDNA, one strand shown. In a few lines: as §1

In test [15] the target is T10, ETV7 (Homo sapiens, UniProt Q9Y603 1-341).
T10 sequence: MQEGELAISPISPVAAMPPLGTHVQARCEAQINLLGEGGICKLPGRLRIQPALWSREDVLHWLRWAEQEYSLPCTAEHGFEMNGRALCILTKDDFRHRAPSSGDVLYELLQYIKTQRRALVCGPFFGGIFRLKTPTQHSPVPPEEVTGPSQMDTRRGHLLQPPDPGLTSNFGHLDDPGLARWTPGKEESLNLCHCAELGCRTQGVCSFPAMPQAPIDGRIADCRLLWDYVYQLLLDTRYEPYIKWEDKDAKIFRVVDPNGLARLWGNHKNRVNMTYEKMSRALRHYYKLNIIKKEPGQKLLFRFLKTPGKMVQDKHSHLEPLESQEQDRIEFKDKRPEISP
The settings on record: protein: recombinant; tags: N-terminal GST; dsDNA, one strand shown. In a few lines: as §1

Test [16] addresses T11, ELF5 (Homo sapiens, UniProt Q9UKW6-2 1-255).
T11 sequence: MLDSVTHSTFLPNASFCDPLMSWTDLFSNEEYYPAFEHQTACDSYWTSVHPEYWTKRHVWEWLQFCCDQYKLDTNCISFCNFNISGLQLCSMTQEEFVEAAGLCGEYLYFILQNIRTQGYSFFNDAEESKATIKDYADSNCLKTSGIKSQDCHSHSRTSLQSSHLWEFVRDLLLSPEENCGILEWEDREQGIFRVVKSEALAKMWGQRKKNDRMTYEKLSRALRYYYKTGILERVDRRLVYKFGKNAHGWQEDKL
The settings on record: protein: recombinant; tags: N-terminal GST; dsDNA, one strand shown. In a few lines: as §1

The target in test [17] is T12, ETV3 (Homo sapiens, UniProt P41162-2 1-143).
T12 sequence: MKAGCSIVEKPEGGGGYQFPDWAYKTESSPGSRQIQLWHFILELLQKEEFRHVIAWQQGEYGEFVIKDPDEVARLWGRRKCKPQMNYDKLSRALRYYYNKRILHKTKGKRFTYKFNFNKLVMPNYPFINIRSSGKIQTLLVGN
Conditions: protein: recombinant; tags: N-terminal GST; dsDNA, one strand shown. In a few lines: as §1

Test [18] deals with ETV6 (Homo sapiens, UniProt P41212 1-452). Conditions: protein: recombinant; tags: N-terminal GST; dsDNA, one strand shown. The method, boiled down:
as §1

Chain of ETV6 (P41212 whole entry): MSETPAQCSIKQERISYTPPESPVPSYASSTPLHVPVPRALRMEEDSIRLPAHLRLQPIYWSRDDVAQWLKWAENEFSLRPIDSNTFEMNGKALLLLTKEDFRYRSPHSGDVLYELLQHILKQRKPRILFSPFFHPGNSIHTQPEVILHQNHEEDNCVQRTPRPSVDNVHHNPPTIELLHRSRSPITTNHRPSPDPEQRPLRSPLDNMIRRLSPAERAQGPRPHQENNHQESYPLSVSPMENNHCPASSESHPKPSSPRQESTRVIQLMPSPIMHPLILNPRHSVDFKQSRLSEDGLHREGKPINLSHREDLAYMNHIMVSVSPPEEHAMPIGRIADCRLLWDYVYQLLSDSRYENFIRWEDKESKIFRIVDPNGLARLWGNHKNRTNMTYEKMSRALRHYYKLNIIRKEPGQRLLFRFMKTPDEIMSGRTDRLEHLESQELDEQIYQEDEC
Chain of ETV1 (P50549 whole entry): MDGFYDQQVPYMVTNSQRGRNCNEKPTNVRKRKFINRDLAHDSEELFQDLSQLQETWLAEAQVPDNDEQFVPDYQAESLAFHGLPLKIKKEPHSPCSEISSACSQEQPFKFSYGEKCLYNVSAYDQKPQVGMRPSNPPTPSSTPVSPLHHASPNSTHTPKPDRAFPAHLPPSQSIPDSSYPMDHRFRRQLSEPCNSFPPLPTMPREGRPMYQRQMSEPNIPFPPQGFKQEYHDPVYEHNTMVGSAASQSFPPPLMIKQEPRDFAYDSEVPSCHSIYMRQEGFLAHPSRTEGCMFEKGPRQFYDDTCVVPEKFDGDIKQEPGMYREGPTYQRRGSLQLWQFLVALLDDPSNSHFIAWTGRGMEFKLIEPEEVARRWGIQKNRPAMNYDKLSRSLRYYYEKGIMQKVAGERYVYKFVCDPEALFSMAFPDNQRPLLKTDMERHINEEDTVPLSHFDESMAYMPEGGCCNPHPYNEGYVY
Chain of ELF4 (Q99607 whole entry): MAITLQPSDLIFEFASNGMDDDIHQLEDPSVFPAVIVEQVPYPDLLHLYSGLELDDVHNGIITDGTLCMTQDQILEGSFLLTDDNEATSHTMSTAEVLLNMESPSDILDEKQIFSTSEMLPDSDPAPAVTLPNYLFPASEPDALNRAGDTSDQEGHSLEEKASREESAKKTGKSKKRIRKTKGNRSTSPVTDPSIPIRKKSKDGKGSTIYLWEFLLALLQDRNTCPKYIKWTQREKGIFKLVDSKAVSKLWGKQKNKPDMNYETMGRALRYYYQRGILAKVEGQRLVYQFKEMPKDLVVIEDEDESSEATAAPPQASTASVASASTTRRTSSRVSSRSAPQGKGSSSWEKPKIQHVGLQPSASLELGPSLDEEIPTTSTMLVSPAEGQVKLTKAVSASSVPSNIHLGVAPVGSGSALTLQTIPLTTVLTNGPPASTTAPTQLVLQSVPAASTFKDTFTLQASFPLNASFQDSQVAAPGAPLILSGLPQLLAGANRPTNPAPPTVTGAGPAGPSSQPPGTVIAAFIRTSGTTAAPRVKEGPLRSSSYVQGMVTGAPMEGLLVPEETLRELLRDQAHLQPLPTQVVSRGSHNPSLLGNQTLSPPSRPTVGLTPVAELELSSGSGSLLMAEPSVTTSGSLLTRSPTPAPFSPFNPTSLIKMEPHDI
Chain of CRX (O43186 whole entry): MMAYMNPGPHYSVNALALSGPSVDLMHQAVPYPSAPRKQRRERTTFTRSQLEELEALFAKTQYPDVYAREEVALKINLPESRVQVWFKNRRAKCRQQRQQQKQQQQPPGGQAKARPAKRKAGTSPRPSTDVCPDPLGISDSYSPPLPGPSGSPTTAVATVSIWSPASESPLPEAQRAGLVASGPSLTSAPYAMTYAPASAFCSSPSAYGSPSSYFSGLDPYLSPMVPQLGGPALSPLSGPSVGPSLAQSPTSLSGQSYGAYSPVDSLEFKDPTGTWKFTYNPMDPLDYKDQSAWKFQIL

Turning to TTTGTA, the binding signal in test [1] is 1.52 fold enrichment (6-mer frequency, TF over GST control); in test [2], 1.64 fold enrichment (6-mer frequency, TF over GST control); in test [3], 1.65 fold enrichment (6-mer frequency, TF over GST control); in test [4] it was 1.57 fold enrichment (6-mer frequency, TF over GST control); in [5], 1.58 fold enrichment (6-mer frequency, TF over GST control); in [6], 1.75 fold enrichment (6-mer frequency, TF over GST control). Moreover, the binding signal is 1.53 fold enrichment (6-mer frequency, TF over GST control) in test [7]; 1.61 fold enrichment (6-mer frequency, TF over GST control) in [8]; 1.89 fold enrichment (6-mer frequency, TF over GST control) in test [9]; 1.51 fold enrichment (6-mer frequency, TF over GST control) in [10]; 1.63 fold enrichment (6-mer frequency, TF over GST control) in [11]; 1.69 fold enrichment (6-mer frequency, TF over GST control) in [12]. The binding signal is 1.52 fold enrichment (6-mer frequency, TF over GST control) in test [13]; 1.6 fold enrichment (6-mer frequency, TF over GST control) in test [14]; 1.53 fold enrichment (6-mer frequency, TF over GST control) in test [15]; 1.46 fold enrichment (6-mer frequency, TF over GST control) in [16]; 1.63 fold enrichment (6-mer frequency, TF over GST control) in test [17]; 1.54 fold enrichment (6-mer frequency, TF over GST control) in test [18].

Values taken from article PMC7862700, “An all-to-all approach to the identification of sequence-specific readers for epigenetic DNA modifications on cytosine”.
